Reference: the supplement of paper PMC9334596
Several values for one entry are separate records, joined by “and”; a condition that tells them apart may be missing. Equal values may be shown once. The full ranking holds about 5,300 compounds; the median of “PER2::LUC luminescence relative to vehicle control” is about 0.96, and the highest 2% start at about 1.3. What follows is part of a selection rich in the highest values, with near analogues and random picks from the rest.

Test system: mPer2Luc MEF
Experiment: PER2::LUC luminescence relative to vehicle control (fold of vehicle); higher = higher PER2::LUC reporter signal
Conditions: 10 µM
How it was run: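 In 384-well plates, ~3000 mPer2Luc reporter mouse embryonic fibroblasts per well were cultured in DMEM with 10% FBS at 37 °C and 5% CO2 for 48 h before compounds from commercial libraries were added at 10 μM. ONE-Glo luciferase readings were taken 24 h and 30 h after treatment. Each value is PER2::LUC luminescence given as fold of vehicle control.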

| Compound | PER2::LUC luminescence (time after treatment 24 h) | PER2::LUC luminescence (time after treatment 30 h) |
| --- | --- | --- |
| O=C[C@H](O)[C@H]1OC(=O)[C@@H](O)[C@H]1O | 1.14 | 0.922 |
| CCN1CCC[C@H]1CNC(=O)c1c(OC)ccc(Br)c1OC | 1.03 | 0.993 |
| COc1ccnc(C[S+]([O-])c2nc3cc(-n4cccc4)ccc3[nH]2)c1C (stereo unspecified) | 1.07 | 1.05 |
| O=C1Cc2c([nH]c3ccc(Br)cc23)-c2ccccc2N1 | 1.15 | 1.88 |
| OCc1ccc(-c2ccc(-c3ccc(CO)s3)o2)s1 | 1.48 | 1.62 |
| CCCN(CCC)S(=O)(=O)c1ccc(C(=O)O)cc1 | 0.832 | 0.861 |
| COc1ccccc1C(=O)Nc1cc2c(cc1N1CCCCC1)n(C)c(=O)n2C | 0.765 | 0.829 |
| O=c1cc(-c2ccccc2)oc2cc(O)c(O)cc12 | 1.41 | 1.47 |
| O=C(O)CCC(=O)Nc1ccc(S(=O)(=O)Nc2nccs2)cc1 | 0.666 | 0.939 |
| O=C1NC(=O)/C(=C/c2ccc3c(c2)OC(F)(F)O3)S1 | 1.31 and 1.12 | 1.42 and 1.06 |
| Clc1ccc(Nc2nc3ccccc3c3nc(C4CCCCC4)[nH]c23)cc1Cl | 0.84 | 0.867 |
| C/C1=C/CCC(C)(O)/C=C\C(C(C)C)C(OC(=O)c2ccc(O)cc2)C1 (stereo unspecified) | 1.06 | 1.07 |
| CC(Cc1ccccc1)Nc1ncnc2c1ncn2C1OC(CO)C(O)C1O (single isomer, unassigned; (-)) | 0.925 | 0.965 |
| O=C(NC[C@@H]1CN(c2ccc(N3CCOCC3=O)cc2)C(=O)O1)c1ccc(Cl)s1 | 0.948 | 0.975 |
| O=c1cc(-c2ccccc2)oc2cccc(O)c12 | 1.25 | 1.42 |
| Nc1ccc(C(=O)O)cc1 | 0.924 and 0.9 | 0.926 and 0.943 |
| COc1ccc(/C=C/C(=O)c2cc(O)ccc2O)cc1 | 0.754 | 0.827 |
| N=C(NC(=O)c1nc(Cl)c(N)nc1N)Nc1ccccc1 | 1.32 | 1.39 |
| O=[N+]([O-])c1cn(CCN2CCOCC2)cn1 | 0.977 | 0.974 |
| CN1CCC[C@@H]1c1cccnc1.Cc1ccc(C(=O)O[C@H](C(=O)O)[C@@H](OC(=O)c2ccc(C)cc2)C(=O)O)cc1 | 0.873 | 0.978 |

| Compound | PER2::LUC luminescence (time after treatment 24 h) | PER2::LUC luminescence (time after treatment 30 h) |
| --- | --- | --- |
| O=Nc1c(O)[nH]c2c(Cl)c(Cl)ccc12 | 1.05 | 1.07 |
| Cc1cccn2c(=O)c(C=C(C#N)c3nc4ccccc4s3)c(Oc3ccc(F)cc3)nc12 | 0.941 | 0.942 |
| C[C@H](NC(=O)CNC(=O)[C@@H](NC(=O)[C@H](Cc1ccccc1)NC(=O)CNC(=O)CNC(=O)[C@@H](N)Cc1ccccc1)[C@@H](C)O)C(=O)N[C@@H](CCCN=C(N)N)C(=O)N[C@@H](CCCCN)C(=O)N[C@@H](CO)C(=O)N[C@@H](C)C(=O)N[C@@H](CCCN=C(N)N)C(=O)N[C@@H](CCCCN)C(N)=O | 1.02 | 0.922 |
| NCC(O)COc1cccc2ccccc12 (stereo unspecified) | 0.637 | 0.588 |
| CC1CCC(C(C)C)C(O)C1 (racemic) | 1.02 | 1.25 |
| CCCCN1CCCC1CNC(=O)c1cc(C#N)c2ccccc2c1OC (stereo unspecified) | 1 | 1.58 |
| COc1ccc(C[C@H]2c3cc(OC)c(OC)cc3CC[N+]2(C)C)cc1OC | 0.944 | 0.889 |
| CC(C)(O)c1ccccc1Cc1ccccc1 | 0.709 | 1.18 |
| CC(C)CCC[C@@H](C)[C@H]1CC[C@H]2[C@@H]3CC=C4CC(=O)CC[C@]4(C)[C@H]3CC[C@]12C | 1.42 | 1.09 |
| O=c1cc(-c2ccc(O)cc2)oc2cc(O)cc(O)c12 | 0.595 | 0.545 |
| CCCNC(C)(C)COC(=O)c1ccccc1 | 0.894 | 0.968 |
| O=C(NCC1(c2nc(-c3ccccc3)cs2)CCOCC1)c1cccc(-c2noc(C(F)(F)F)n2)c1 | 0.923 | 0.884 |
| O=C(O)CCC/C=C\C/C=C\C/C=C\C/C=C\CCCCCO | 0.987 | 0.936 |
| CC(=O)NC[C@H]1CN(c2ccc(-c3ccc(CNCc4cnn[nH]4)cc3)c(F)c2)C(=O)O1 | 1.03 | 1.09 |
| OC[C@H]1O[C@@H](O[C@H]2[C@H](O)[C@@H](O)C(O)O[C@@H]2CO)[C@H](O)[C@@H](O)[C@H]1O (stereo partly specified) | 1.03 | 1.06 |
| CCC(C(=S)O[C@]12CCC[C@H](CC1)N2C)c1ccccc1 (stereo partly specified) | 0.715 | 0.77 |
| O=Nc1c(-c2c(O)[nH]c3cc(Br)ccc23)[nH]c2ccccc12 | 0.663 | 0.788 |
| O=C1/C(=C/c2cccs2)CCC/C1=C\c1cccs1 | 1.5 | 1.67 |
| Nc1ccc(NC(=O)c2ccc(C(F)(F)F)cc2)nc1 | 1.01 | 0.976 |
| COc1ccc([C@@H]2CC(=O)c3c(O)cc(OC4O[C@H](CO[C@H]5O[C@@H](C)[C@@H](O)[C@@H](O)[C@H]5O)[C@H](O)[C@H](O)[C@H]4O)cc3O2)cc1O (stereo partly specified) | 1.02 | 1.03 |

| Compound | PER2::LUC luminescence (time after treatment 24 h) | PER2::LUC luminescence (time after treatment 30 h) |
| --- | --- | --- |
| COc1c2c(cc3occ(-c4ccc5c(c4)OCO5)c(=O)c13)OC(C)(C)C=C2 | 0.833 | 0.876 |
| COc1ccc2cc1Oc1ccc(cc1)C[C@H]1c3cc(c(OC)cc3CCN1C)Oc1c(OC)c(OC)c(OC)c3c1[C@H](C2)N(C)CC3 | 0.81 | 0.85 |
| COc1cccc(C(=O)NCCN2CCN(c3ccc(Cl)cc3)CC2)c1 | 0.833 | 0.96 |
| CC1(C)CC2C1CC[C@]1(CBr)CCC3C(CC(=O)O)C(=O)O[C@@]32C1 (stereo partly specified) | 1.04 | 0.929 |
| COc1nccnc1NS(=O)(=O)c1ccc(N)cc1 | 1 | 1.97 |
| COc1ccc(C(C)=O)c(O)c1 | 0.967 | 0.936 |
| CCN(CC)CCNC(=O)COc1ccc(OC)cc1 | 1.38 | 1.49 |
| NC(=O)c1ccccc1Nc1ccnc(Nc2cccc(O)c2)n1 | 0.392 | 0.446 |
| O=c1ccn([C@@H]2O[C@H](CO)[C@@H](O)[C@H]2O)c(=O)[nH]1 | 0.979 | 1.03 |
| N#Cc1ccc(C(c2ccc(C#N)cc2)n2cncn2)cc1 | 0.794 | 1.11 |
| O=C(/C=C/c1ccccc1)c1ccc(O[C@@H]2O[C@H](CO)[C@@H](O)[C@H](O)[C@H]2O)cc1O | 1.21 | 1.27 |
| O=c1cc(-c2cc(O)c(O)c(O)c2)oc2cc(O)cc(O)c12 | 0.957 | 0.941 |
| C[C@H](CCC(=O)NCCC[N+](C)(C)CCCS(=O)(=O)[O-])[C@H]1CC[C@H]2[C@@H]3[C@H](O)C[C@@H]4C[C@H](O)CC[C@]4(C)[C@H]3C[C@H](O)[C@]12C | 1.06 | 0.883 |
| CC1(C)O[C@@H]2C[C@H]3[C@@H]4C[C@H](F)C5=CC(=O)C=C[C@]5(C)[C@@]4(F)[C@@H](O)C[C@]3(C)[C@]2(C(=O)CO)O1 | 0.902 | 1.15 |
| COc1cc(C)c(/C=C/C(C)=C/C=C/C(C)=C/C(=O)O)c(C)c1C | 1.82 | 2.04 |
| Clc1ccc(COC(Cn2ccnc2)c2ccc(Cl)cc2Cl)cc1 (stereo unspecified) | 1.26 and 1.03 | 1.35 and 1.25 |
| CCCCN(CCCC)S(=O)(=O)c1ccc(C(=O)O)cc1 | 0.899 | 1.04 |
| C/C=C\c1ccc(OC)cc1 | 1 | 1.03 |
